MCF10A rerep = DNA re-replication induction in MCF 10a cells. actives 2.9% (n = 350,000). Potency, µM (doses to about 46.1 µM), without a hit: at the top dose activity, positive = re-replication, usual class: activators. MCF 10A DNA re-replication, Hoechst nuclear intensity, 48 h. AID 624296; further: % of control where 0% means no effect; nearly all actives have a fitted effect of over 50% in size
KB-3-1 cytotox = KB-3-1 parental cell cytotoxicity | KB-3-1 viability, CellTiter-Glo ATP luminescence, 72 h | Potency, µM (top dose mostly 46.1 µM), usual class: cytotoxic | actives 1.4% (n = 400,000) | AID 1347075; further: on the % scale 0 is the no-effect control and ±100 the full control effect; nearly all actives have a fitted effect of over 60% in size
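Cytotoxicity measured as CellTiter-Glo luminescence after 72 h at 37 C. Compound titrations were pinned onto drug-naive KB-3-1 parental adenocarcinoma cells grown in DMEM with 10% FBS, and normalized data fitted to concentration-response curves.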
KB-V1 MDR tox = KB-V1 MDR subline cytotoxicity; KB-V1 MDR cells viability, CellTiter-Glo, 72 h; Potency, µM (series often up to 46.1 µM), most hits filed as cytotoxic; actives 3.4% (n = 400,000); further: on the % scale 0 is the no-effect control and ±100 the full control effect; nearly all actives have a fitted effect of over 60% in size
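Potencies derive from concentration-effect curves fitted to normalized luminescence (CellTiter-Glo) of KB-V1 cells treated for 72 h at 37 degrees C in phenol-red-free DMEM containing 10% FBS.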
SW480 rerep = induces DNA re-replication in SW480 colon adenocarcinoma cells; SW480 DNA re-replication, Hoechst DNA content imaging, 48 h; Potency, µM (top dose mostly 46.1 µM), for inactives: top-dose re-replication activation, actives largely listed as activators; actives 1.8% (n = 340,000); further: % of control where 0% means no effect; nearly all actives have a fitted effect of over 55% in size
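First, 250 cells per well were seeded. Next, compound or vehicle (23 nL) was pinned in, plates sat 48 hr at 37 C. Finally Hoechst was added for 40 min before fluorescence scanning.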
HT1080NT lethal = kills 2HG-producing HT-1080-NT fibrosarcoma cells; HT-1080-NT fibrosarcoma viability, CellTiter-Glo ATP luminescence, 48 h; Potency, µM (highest dose often 46.1 µM), inactives show at the top dose activity, negative = less viability, hits mostly cytotoxic; actives 1.6% (n = 360,000); AID 686970;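 further: NT is the 2HG producing partner of a matched IDH1 knockdown line; 0% = DMSO-treated cells and -100% = media-only wells without cells; nearly all actives have a fitted effect of over 55% in size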
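HT-1080-NT; 750 cells/well; 5% FBS RPMI; 48 h compound, 37 degrees C; CellTiter-Glo luminescence; curve fitting and curve-class assignment.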
HT1080 IDH1KD tx = kills HT-1080 cells with IDH1 knockdown; HT-1080 IDH1 knockdown viability, ATP luminescence, 48 h; Potency, µM (doses to about 46.1 µM), for inactives: top-dose activity, negative = toxicity, actives largely listed as cytotoxic; actives 2% (n = 360,000); AID 686971;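 further: 0% = DMSO wells and -100% = cell-free medium wells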
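After a 2 h attachment period, IDH1KD HT-1080 cells took pin-transferred compound for 48 h at 37 °C; ATP-based luminescence after 10 min room-temperature reagent incubation reported viability.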
Active calls of the source: *; i = inactive; ? = inconclusive; · = no result shown. Hits are enriched below; roughly 8% of the tested compounds scored in any of these assays. The call rests on the fitted dose curve; in most records, active means well fitted curve in the direction sought with a large enough effect; inconclusive means small, poorly fitted or top-dose-only effect, or another doubt; inactive means no such curve, though single readings can be large; an effect the other way counts as inactive or inconclusive. Potency means the concentration at half of the fitted maximal effect.

SMILES	MCF10A rerep	KB-3-1 cytotox	KB-V1 MDR tox	SW480 rerep	HT1080NT lethal	HT1080 IDH1KD tx
COC(=O)[C@@]1(Cc2ccc(F)cc2)[C@H]2c3cc(C(=O)N(C)C)n(CCO)c3C[C@H]2CN1C(=O)c1ccccc1	·	i	i	·	11%	4%
COc1ccc(CCNC(=O)C(=O)NCC(c2ccco2)S(=O)(=O)c2ccc(C)cc2)cc1 (stereo not drawn)	·	i	i	·	·	·
COc1cc(C2C3C(=O)N(c4ccccc4)C(=O)C3ON2c2ccccc2)cc(OC)c1OC (stereo not drawn)	0%	i	?	-8%	19%	14%
Cc1ccc(O)c(-c2cc(-c3cccc(F)c3)n[nH]2)c1	26µM*	?	?	?	1%	-1%
CCOc1ccc(CCNC(=O)C(O)c2ccccc2)cc1 (stereo not drawn)	-1%	i	i	5%	6%	0%
Cc1ccc(C)c(NC(=O)Cn2c(=O)n(Cc3ccco3)c(=O)c3ccc(C(=O)NC4CCCC4)cc32)c1	·	i	i	·	·	·
CCN(CCCNC(=O)CC(C(=O)N1CCc2ccccc21)n1ccnc1)c1cccc(C)c1 (stereo not drawn)	22%	i	12µM*	-2%	-2%	?
CC(NC(=O)CN(C)CC(=O)Nc1cccc(F)c1)c1ccccc1 (stereo not drawn)	0%	i	18µM*	3%	1%	-3%
Cc1cc(C)c(C(N)=O)c(SCC(=O)c2ccc(Cl)cc2)n1	?	i	i	?	0%	-6%
CC12CCC(=O)C=C1CCC1C2CCC2(C)C(c3csc(N)n3)CCC12 (stereo not drawn)	16µM*	?	21µM*	?	?	?
NC(=O)CC1C(=O)N(c2ccc(F)cc2)C(=O)N1NC(=O)CCc1ccccc1 (stereo not drawn)	4%	i	i	-2%	14%	0%
O=C(Nc1ccc[n+](CC(=O)c2cccc3ccccc23)c1)c1ccccc1	-2%	23µM*	i	?	?	?
CCOC(=O)c1ccc(NC(=O)CSc2nccn2-c2cc(C)cc(C)c2)cc1	·	?	i	·	·	·
Cc1ccc(Sc2cc(C(=O)NCCCN(C)C)c3ccccc3n2)cc1	?	i	i	?	?	18µM*
CC(C)NCC(=O)NC12CC3CC(CC(C3)C1)C2	4%	i	21µM*	-14%	2%	6%
CCOC(=O)c1c(C)[nH]c(C(=O)CSc2nnc(-c3cccs3)n2Cc2ccccc2)c1C	?	i	2.3µM*	?	-25%	?
O=C(NCc1ccco1)c1ccc(CS(=O)(=O)Cc2ccc(Cl)cc2)o1	?	i	15µM*	-6%	0%	-46%
C=CCNC(=O)c1ccc(CN(c2ccc(OCC)cc2)S(=O)(=O)c2ccc(C)cc2)cc1	26µM*	?	i	?	?	?
NC(=O)c1ccccc1NC(=O)CSc1nc2ccccc2c(=O)[nH]1	-11%	·	·	-7%	13µM*	?
OCCCn1c(-c2ccccc2)nc(=S)c2c1CCCC2	0%	i	i	-11%	-5%	-7%
NS(=O)(=O)c1cccc(NC(=O)COC(=O)CN2C(=O)C3CC=CCC3C2=O)c1 (stereo not drawn)	-17%	i	i	-14%	10%	10%
CCOc1cc(/C=C2/SC(=S)NC2=O)ccc1OC(=O)c1ccco1	?	i	i	?	12µM*	?
CCOC(=O)c1ccc(Oc2nc(NC(C)(C)C)nc(N(C)C)n2)cc1	16µM*	i	i	?	?	?
COc1ccc(NC(=O)C(Cc2ccccc2)NS(=O)(=O)c2ccc3c(c2)CCC(=O)N3)c(OC)c1 (stereo not drawn)	·	i	?	·	·	·
CC(C)CCn1c(SCC(=O)NC2CCS(=O)(=O)C2)nc2cc(Cl)ccc2c1=O (stereo not drawn)	1%	i	i	-323%	9%	1%
SMILES	MCF10A rerep	KB-3-1 cytotox	KB-V1 MDR tox	SW480 rerep	HT1080NT lethal	HT1080 IDH1KD tx
CC(C)(C)c1ccc(Oc2ccc(NC(=O)c3ccco3)cn2)cc1	?	i	?	-24%	18µM*	7.3µM*
O=C(COc1ccc(Br)cc1)N1CCc2ccccc21	-2%	i	i	-7%	7%	5%
Nc1ccc2nc(-c3ccccc3)[nH]c2c1	?	i	i	2%	-17%	-19%
O=C(NN1C(=O)/C(=C/C=C/c2ccccc2)SC1=S)c1ccncc1	18µM*	i	i	-2%	-9%	-7%
Cc1cccc(C)c1NC(=O)CC12CCCN1CCC2	7%	·	·	-1%	·	·
Cc1nnc(SCCC(=O)Nc2ccccc2Cl)o1	7%	i	i	-23%	21%	25%
Cc1ccc(-c2nc(N/N=C/c3ccccc3[N+](=O)[O-])c3ccccc3n2)cc1	13µM*	i	i	7.3µM*	?	4.5µM*
S=C(NCCN(C1CCCCC1)C1CCCC1)Nc1cccc(Cl)c1	?	?	?	?	16µM*	16µM*
O=C(COc1ccccc1C(=O)Nc1ccccc1)NCCCCc1ccccc1	·	·	·	·	-11%	-24%
CCOc1cc(C(=O)NN=C2CCCC2)cc(OCC)c1OCC	16µM*	i	i	?	?	?
CCC1=Nc2cc(C(=O)NCC3CCCO3)ccc2Sc2ccc(Br)cc21 (stereo not drawn)	?	6.5µM*	6.5µM*	10µM*	?	9.2µM*
O=C(CCN1CCN(Cc2ccccc2)CC1)Nc1cccc(Cl)c1	6%	i	23µM*	4%	-2%	-24%
COc1ccc2c(c1)[C@H]1[C@H](CO2)[C@H](c2ccccc2)[C@]2(C)C(=O)Nc3cc(C)ccc3C(=O)N12	?	i	?	?	1%	-3%
O=C(O)CSc1nnc(COc2ccccc2)n1-c1ccccc1	0%	i	i	1%	11%	-1%
CN1CCN(C(=O)/C=C/c2cn(-c3ccccc3)nc2-c2ccc3c(c2)OCCO3)CC1	?	i	i	?	23µM*	23µM*
CC1=Nc2cc(C(=O)NCCCN3CCOCC3)ccc2Sc2c(C)ccc(C)c21	?	?	?	16µM*	16µM*	21µM*
O=C1c2cccc3cccc(c23)C(=O)N1CC1CCN(CC(O)COCc2ccc3c(c2)OCO3)CC1 (stereo not drawn)	?	?	?	5%	21µM*	21µM*

Compound activity as filed in PubChem BioAssay.
